Hits are enriched below; roughly 9% of the tested compounds scored in any of these assays.
BAZ2B block – BAZ2B (human) inhibition; actives 4.4% (n = 360,000); AID 504333; AlphaScreen BAZ2B-H3K14Ac peptide displacement; Potency, µM (top dose mostly 114 µM), inactives show top-dose activity change, negative = inhibition, most hits filed as inhibitors; Q9UIF8; further: on the % scale 0 is the no-effect control and ±100 the full control effect; nearly all actives have a fitted effect of over 60% in size
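Compounds, titrated to a top concentration of 110 uM, were incubated 30 min at room temperature with preformed BAZ2B/acetyl-K14 H3 peptide complex (50 nM each). Proximity signal was measured by AlphaScreen after 20 min with beads.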
ALOX12 inh – ALOX12 (human) lipoxygenase inhibition | P18054 | purified 12hLO, xylenol orange hydroperoxide absorbance | Potency, µM (highest dose often 108 µM), without a hit: at the top dose activity change, negative = inhibition, most hits filed as inhibitors | actives 1.1% (n = 580,000); further: on the % scale 0 is the no-effect control and ±100 the full control effect
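Purified human 12hLO (150 nM final) in 25 mM Hepes, 0.01% Triton X-100, pH 7.0 was preincubated 15 min at room temperature with compound. Then 40 uM arachidonic acid was added, 30 min. Hydroperoxide was read by Fe-XO absorbance ratio 573/405 nm.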
G9a inh – blocks human histone lysine methyltransferase G9a | Q96KQ7 | G9a H3K9 monomethylation, AlphaScreen, 2 h | Potency, µM (highest dose often 102 µM), for inactives: top-dose activity, negative = inhibition, usual class: inhibitors | actives 8.8% (n = 350,000); further: on the % scale 0 is the no-effect control and ±100 the full control effect; nearly all actives have a fitted effect of over 75% in size
Target sequence (Q96KQ7 913-1193 limits assumed): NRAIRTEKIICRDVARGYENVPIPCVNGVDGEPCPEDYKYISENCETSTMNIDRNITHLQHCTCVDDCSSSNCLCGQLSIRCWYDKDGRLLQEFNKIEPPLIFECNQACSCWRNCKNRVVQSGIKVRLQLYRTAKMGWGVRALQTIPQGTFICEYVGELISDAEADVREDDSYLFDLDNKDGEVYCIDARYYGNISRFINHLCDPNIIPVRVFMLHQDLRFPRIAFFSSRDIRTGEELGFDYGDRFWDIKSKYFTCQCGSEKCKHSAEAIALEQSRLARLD
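Readings reflect AlphaScreen signal from monomethyl-H3K9 antibody detection. HMT at 20 nM; substrate b-H3K9 500 nM; cofactor SAM 20 uM; 2 h RT reaction; compounds tested as titrations in qHTS with 15 min preincubation.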
PLK1 PBD block – inhibitors of human PLK1 polo-box domain binding. P53350. Plk1 PBD binding of FITC phosphopeptide, fluorescence polarization. Potency, µM, for the others: max response, negative = inhibition, hits mostly inhibitors. actives 2.8% (n = 360,000). AID 720504; further: series mostly up to about 57 µM; on the % scale 0 is the no-effect control and ±100 the full control effect; nearly all actives have a fitted effect of over 65% in size
JMJD2A Tudor – blocks the human JMJD2A Tudor domain. O75164. AlphaScreen JMJD2A-Tudor / H3K4me3 peptide binding. Potency, µM (highest dose often 114 µM), for the others: top-dose activity change, negative = inhibition, usual class: inhibitors. actives 4.4% (n = 390,000). AID 504339; further: on the % scale 0 is the no-effect control and ±100 the full control effect; nearly all actives have a fitted effect of over 50% in size
HP1b chromo inh – HP1-beta chromodomain-methylated histone interaction inhibition | actives 0.56% (n = 390,000) | Potency, µM (doses to about 114 µM), for the others: at the top dose activity change, negative = inhibition, most hits filed as inhibitors | AID 540317 | P83916 | AlphaScreen HP1-beta / biotin-H3K9me3 peptide binding; further: nearly all actives have a fitted effect of over 70% in size
Target sequence (P83916 whole entry, looked up): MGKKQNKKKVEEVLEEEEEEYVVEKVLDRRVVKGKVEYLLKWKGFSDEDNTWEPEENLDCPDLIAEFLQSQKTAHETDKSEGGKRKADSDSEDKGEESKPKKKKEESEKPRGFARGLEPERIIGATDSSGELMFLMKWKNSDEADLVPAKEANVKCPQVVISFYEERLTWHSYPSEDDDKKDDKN
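AlphaScreen: HP1-beta (50 nM) preformed 30 min with biotin-H3(1-18)K9me3 peptide (50 nM) in PBS pH 7.4, 0.01% Tween-20. Compound added for 30 min at RT, then streptavidin donor/nickel chelate acceptor beads (10 ug/mL) for 30 min.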
* marks the source's active call; other numbers are inactive results; [ ] = remark or other dose. The call rests on the fitted dose curve; in most records, active means well fitted curve in the direction sought with a large enough effect; inconclusive means small, poorly fitted or top-dose-only effect, or another doubt; inactive means no such curve, though single readings can be large; an effect the other way counts as inactive or inconclusive. Potency means the concentration at half of the fitted maximal effect.

What do the screens show for `COc1ccc(N2CCN(C(CNS(=O)(=O)c3cc(F)ccc3F)c3cccnc3)CC2)cc1` (stereo not drawn)?
BAZ2B block: -38%; ALOX12 inh: 1%; G9a inh: 45µM*; PLK1 PBD block: -6%; JMJD2A Tudor: inconclusive; HP1b chromo inh: -23%

How did CN(CCOc1ccccc1)CC(=O)Nc1ccc(Cl)cc1[N+](=O)[O-] do in these assays?
BAZ2B block: 13µM*; ALOX12 inh: inconclusive; G9a inh: 3.5µM*; PLK1 PBD block: 2%; JMJD2A Tudor: 0.79µM*; HP1b chromo inh: 25µM*

What do the screens show for `Cn1c(C(C#N)C2=C(Cl)C(=O)N(c3ccccc3)C2=O)nc2ccccc21` (stereo not drawn)?
BAZ2B block: 8.9µM*; G9a inh: 14µM*

Results for CCOC(=O)c1[nH]c(C)c(C(=O)NCc2ccc(C)cc2)c1C ?
BAZ2B block: -6%; ALOX12 inh: 348%; G9a inh: -3%; PLK1 PBD block: 5%; JMJD2A Tudor: -4%; HP1b chromo inh: 18%

How did COC(=O)CSC1=C(C#N)C(c2cccc(OC)c2)CC(=O)N1 (stereo not drawn) do in these assays?
BAZ2B block: -6%; ALOX12 inh: 3%; G9a inh: 71µM*; PLK1 PBD block: -10%; JMJD2A Tudor: -6%; HP1b chromo inh: 49%

What do the screens show for `CCCCN(C)CCCNC(=O)c1ccc2c(c1)N(CC)C(=O)c1ccccc1S2=O` (stereo not drawn)?
BAZ2B block: 6%; ALOX12 inh: 227%; G9a inh: -9%; PLK1 PBD block: -3%; JMJD2A Tudor: -15%; HP1b chromo inh: -7%

What do the screens show for `COc1ccc(-c2cnc3c(NC=O)cc(-c4ccccc4OC)cn23)cc1OC`?
ALOX12 inh: 6.3µM*; PLK1 PBD block: -2%

How did Cc1onc(-c2c(F)cccc2Cl)c1C(=O)N1CCN(S(C)(=O)=O)CC1 do in these assays?
BAZ2B block: 39%; ALOX12 inh: 8%; G9a inh: 20%[59 µM]; PLK1 PBD block: 3%; JMJD2A Tudor: -5%; HP1b chromo inh: 26%

How did CCOC(=O)C1(Cc2ccc(OC)cc2)CCN(C(=O)CCn2ccc(C)n2)CC1 do in these assays?
BAZ2B block: -9%; ALOX12 inh: 2%; PLK1 PBD block: 0%; JMJD2A Tudor: -1%; HP1b chromo inh: 27%

Results for Cc1cc(-c2csc3ncnc(N4CCN(C)CC4)c23)cc(C)c1C ?
BAZ2B block: -18%; ALOX12 inh: -16%; G9a inh: -13%; PLK1 PBD block: -20%; JMJD2A Tudor: -26%; HP1b chromo inh: -14%

What do the screens show for `CN(C(=O)C1CCC(=O)N(CCc2ccc(Cl)cc2)C1)C1CCOCC1` (stereo not drawn)?
BAZ2B block: -4%; ALOX12 inh: -18%; PLK1 PBD block: -11%; JMJD2A Tudor: -15%; HP1b chromo inh: 8%

How did CC/C(O)=C1\C(=O)CCCC1=NCCc1c(C)[nH]c2ccc(C)cc12 do in these assays?
BAZ2B block: inconclusive; ALOX12 inh: 0%; G9a inh: -43%; PLK1 PBD block: 30µM*; JMJD2A Tudor: -7%[11.4 µM]; HP1b chromo inh: -24%

What do the screens show for `Oc1cc2ccccc2cc1-c1n[nH]c(=S)n1Cc1ccco1`?
BAZ2B block: inconclusive; ALOX12 inh: 40µM*; G9a inh: 1.6µM*; PLK1 PBD block: -16%; JMJD2A Tudor: inconclusive; HP1b chromo inh: -8%

What do the screens show for `O=C1C(=O)N(CCCn2ccnc2)C(c2ccc(Cl)cc2)/C1=C(\O)c1ccc2c(c1)OCCO2` (stereo not drawn)?
BAZ2B block: -14%; ALOX12 inh: -9%; G9a inh: -27%; PLK1 PBD block: -2%; JMJD2A Tudor: -7%; HP1b chromo inh: 15%[57 µM]

Results for COc1ccccc1N1CCN(c2ncnc3c2cnn3-c2cc(Cl)ccc2C)CC1 ?
BAZ2B block: -17%; ALOX12 inh: 3%; G9a inh: -26%[59 µM]; JMJD2A Tudor: -17%; HP1b chromo inh: 15%

What do the screens show for `Cc1cccc(OCCSc2nc(N)cc(N)n2)c1`?
BAZ2B block: inconclusive; ALOX12 inh: inconclusive; PLK1 PBD block: 3.8µM*; JMJD2A Tudor: -12%[11.4 µM]; HP1b chromo inh: -10%

Results for COc1cc(OC)cc(C(=O)NC(=S)Nc2ccc3[nH]c(=O)[nH]c3c2)c1 ?
BAZ2B block: 10%; ALOX12 inh: inconclusive; G9a inh: 6%; PLK1 PBD block: -7%; JMJD2A Tudor: -26%; HP1b chromo inh: 20%

What do the screens show for `COCCCNCCCOc1ccc(Cl)cc1C(C)(C)C`?
BAZ2B block: 1%; ALOX12 inh: inconclusive; G9a inh: inconclusive; PLK1 PBD block: -13%; JMJD2A Tudor: 28µM*; HP1b chromo inh: -27%

Results for O=S(=O)(NCC(c1cccnc1)N1CCN(c2ccccc2)CC1)c1cccs1 (stereo not drawn) ?
BAZ2B block: inconclusive; ALOX12 inh: 5%; G9a inh: inconclusive; PLK1 PBD block: 3%; JMJD2A Tudor: -26%; HP1b chromo inh: 0%

What do the screens show for `Cc1nnc(N/N=C/c2cccc(C(F)(F)F)c2)n1N`?
BAZ2B block: inconclusive; ALOX12 inh: 15%; G9a inh: 21%; PLK1 PBD block: 1%; JMJD2A Tudor: -1%; HP1b chromo inh: 34%

What do the screens show for `O=C(CN1CCN(CCN2C(=O)c3cccc4cccc(c34)C2=O)CC1)c1ccc(Cl)cc1`?
BAZ2B block: -34%; G9a inh: 7.9µM*

How did COc1ccc(CN(C)C2CCN(C)CC2)cc1OC do in these assays?
BAZ2B block: 56µM*; ALOX12 inh: inconclusive; G9a inh: 28µM*; PLK1 PBD block: -7%; JMJD2A Tudor: 89µM*; HP1b chromo inh: 1%

How did O=C(CN1C(=O)/C(=C/c2ccco2)SC1=S)Nc1ccc(O)c(C(=O)O)c1 do in these assays?
BAZ2B block: 45µM*; ALOX12 inh: inconclusive; G9a inh: 25µM*; PLK1 PBD block: inconclusive; JMJD2A Tudor: inconclusive; HP1b chromo inh: 41%

How did CC(=O)c1ccc(OCc2cc(C(=O)N(C)CCN3CCOCC3)no2)cc1 do in these assays?
BAZ2B block: -20%; ALOX12 inh: -3%; G9a inh: 4%; PLK1 PBD block: -7%; JMJD2A Tudor: -10%; HP1b chromo inh: 45%

Results for CN(Cc1ccncc1)Cc1ccc(-c2ccccc2)cc1 ?
ALOX12 inh: 101%[176 µM]

Results for CC(c1ccccc1)C1C(C#N)=C(N)SC(N)=C1C#N (stereo not drawn) ?
BAZ2B block: 12%; ALOX12 inh: inconclusive; G9a inh: 16µM*; PLK1 PBD block: -27%; JMJD2A Tudor: inconclusive; HP1b chromo inh: 23%

Results for COc1ccc(C(=O)Nc2ccccc2C(=O)NCc2cccnc2)cc1OC ?
BAZ2B block: -15%; ALOX12 inh: -9%; G9a inh: 71µM*; PLK1 PBD block: 3%; JMJD2A Tudor: -10%; HP1b chromo inh: 39%

Results for Cc1cc(-c2n[nH]c(=S)n2/N=C/c2ccc(C)o2)n[nH]1 ?
BAZ2B block: -29%; ALOX12 inh: 1%; G9a inh: 7.9µM*; PLK1 PBD block: -14%; JMJD2A Tudor: 3.2µM*; HP1b chromo inh: inconclusive

Screening data (PubChem)
